Inconclusive results are not listed. Values without a mark were called inactive. Calls of active or inactive are those of the source. Calls follow the shape of the dose curve; as a rule, active = well fitted cell-killing curve with a large enough effect; inconclusive = small, poorly fitted or top-dose-only effect, or effect the other way; inactive = flat fitted curve, though single readings scatter.

Data on 14 compounds can be found in PubChem BioAssay (NCATS).
% is scaled to controls: 0 for no effect and ±100 for the full control effect; potency is read from the fitted curve at half-maximal effect.

The subject of the test is SKOV3. In words: Primary qHTS to identify gynecologic anti-cancer compounds using libraries of approved drugs and bioactive compounds (AID 1345084). Also: nearly all actives have a fitted effect of over 55% in size. Conditions: Gynecologic cancer cell panel viability, ATPlite luminescence, 48 h; series mostly up to 57.5 µM; activity change, negative = cytotoxicity: at the top concentration. In a few lines:
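Cytotoxicity screen measuring ATP content by luciferase luminescence. Each compound is applied at five concentrations for 48 h at 37 C with 5% CO2.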
As for `Fc1ccc(CN2CCC(Nc3ccc(C(F)(F)F)nn3)CC2)cc1F`, the “activity change, negative = cytotoxicity” value is 25.7%.

As for `Cc1nc(N2CCN(C(=O)c3ccco3)CC2)c2c3c(sc2n1)CCCC3`, the “activity change, negative = cytotoxicity” value was 9.04%.

As to `CC(F)(F)CN1CCOc2c(nn(-c3ccccc3Cl)c2-c2ccc(Cl)cc2)C1=O`, the “activity change, negative = cytotoxicity” value is 2.95%.

As to `CN(C)c1cccc(Oc2cnc(Nc3cccc(O)c3)nc2)c1`, the “activity change, negative = cytotoxicity” value was 0%.

On to `CN1CCC(NC(=O)c2cc(-c3c(O)cc(O)cc3Oc3ccc([N+](=O)[O-])cc3)on2)CC1`, for which the Potency is 1.58 µM (active).

On to `CC1CC(=O)C2=C(C1)C1OC1C1(O)C2C(=O)c2cccc(O)c2C1O` (centres undefined), for which the “activity change, negative = cytotoxicity” value was -35.3% [at 38.5 µM].

In the case of `NCC1CCN(c2nccc(-c3ccc4ccccc4c3)n2)CC1`, the Potency was 22.4 µM (active).

Turning to `OC1CCC(Nc2nc(-c3ccccc3)nc3[nH]ccc23)CC1` (centres undefined), the “activity change, negative = cytotoxicity” value is -18.3%.

Take `Cn1ncc(Cl)c1-c1cc(C(=O)N[C@H](CN)Cc2ccc(F)c(F)c2)sc1Cl`: the Potency is 14.1 µM (active).

Regarding `COC1CC(=O)C23C(=O)NC(Cc4c[nH]c5ccccc45)C2C(C)C2(C)OC2C3/C=C/CC(C)CC1O` (centres undefined), the Potency was 8.91 µM (active).

As to `COc1ccc(C[C@H]2COC(=O)[C@@H]2Cc2ccc(O[C@@H]3O[C@H](CO)[C@@H](O)[C@H](O)[C@H]3O)c(OC)c2)cc1OC`, the Potency is 4.47 µM (active).

For the compound `O=C(C1CCCCC1)N(CCN1CCN(c2ccccc2O)CC1)c1ccccn1`, the “activity change, negative = cytotoxicity” value is -5.01%.

In the case of `C=C[C@@]1(C)CCC2C(=CCC3[C@]2(C)CCC[C@@]3(C)C(=O)O)C1` (some centres undefined), the “activity change, negative = cytotoxicity” value is 0%.

`CCCSc1nc(N[C@@H]2C[C@H]2c2ccc(F)c(F)c2)c2nnn([C@@H]3C[C@H](OCCO)[C@@H](O)[C@H]3O)c2n1`: the “activity change, negative = cytotoxicity” value was 0.0589%.
